High-throughput results deposited in PubChem by several laboratories.
Only some compounds are listed: those with a hit (about 5.7% of all), similar ones and a draw of the others.
FAS-TE inh: FAS thioesterase (human) inhibition; AID 602261; 360,000 compounds, 0.67% hits; recombinant FAS-TE, OMFH fluorogenic substrate, fluorescence endpoint; P49327; inhibition, % at 15 µM;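 active means compounds whose normalised, plate-corrected inhibition of enzyme fluorescence in the single-dose primary screen is 50% or more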
Target sequence (P49327 whole entry, looked up): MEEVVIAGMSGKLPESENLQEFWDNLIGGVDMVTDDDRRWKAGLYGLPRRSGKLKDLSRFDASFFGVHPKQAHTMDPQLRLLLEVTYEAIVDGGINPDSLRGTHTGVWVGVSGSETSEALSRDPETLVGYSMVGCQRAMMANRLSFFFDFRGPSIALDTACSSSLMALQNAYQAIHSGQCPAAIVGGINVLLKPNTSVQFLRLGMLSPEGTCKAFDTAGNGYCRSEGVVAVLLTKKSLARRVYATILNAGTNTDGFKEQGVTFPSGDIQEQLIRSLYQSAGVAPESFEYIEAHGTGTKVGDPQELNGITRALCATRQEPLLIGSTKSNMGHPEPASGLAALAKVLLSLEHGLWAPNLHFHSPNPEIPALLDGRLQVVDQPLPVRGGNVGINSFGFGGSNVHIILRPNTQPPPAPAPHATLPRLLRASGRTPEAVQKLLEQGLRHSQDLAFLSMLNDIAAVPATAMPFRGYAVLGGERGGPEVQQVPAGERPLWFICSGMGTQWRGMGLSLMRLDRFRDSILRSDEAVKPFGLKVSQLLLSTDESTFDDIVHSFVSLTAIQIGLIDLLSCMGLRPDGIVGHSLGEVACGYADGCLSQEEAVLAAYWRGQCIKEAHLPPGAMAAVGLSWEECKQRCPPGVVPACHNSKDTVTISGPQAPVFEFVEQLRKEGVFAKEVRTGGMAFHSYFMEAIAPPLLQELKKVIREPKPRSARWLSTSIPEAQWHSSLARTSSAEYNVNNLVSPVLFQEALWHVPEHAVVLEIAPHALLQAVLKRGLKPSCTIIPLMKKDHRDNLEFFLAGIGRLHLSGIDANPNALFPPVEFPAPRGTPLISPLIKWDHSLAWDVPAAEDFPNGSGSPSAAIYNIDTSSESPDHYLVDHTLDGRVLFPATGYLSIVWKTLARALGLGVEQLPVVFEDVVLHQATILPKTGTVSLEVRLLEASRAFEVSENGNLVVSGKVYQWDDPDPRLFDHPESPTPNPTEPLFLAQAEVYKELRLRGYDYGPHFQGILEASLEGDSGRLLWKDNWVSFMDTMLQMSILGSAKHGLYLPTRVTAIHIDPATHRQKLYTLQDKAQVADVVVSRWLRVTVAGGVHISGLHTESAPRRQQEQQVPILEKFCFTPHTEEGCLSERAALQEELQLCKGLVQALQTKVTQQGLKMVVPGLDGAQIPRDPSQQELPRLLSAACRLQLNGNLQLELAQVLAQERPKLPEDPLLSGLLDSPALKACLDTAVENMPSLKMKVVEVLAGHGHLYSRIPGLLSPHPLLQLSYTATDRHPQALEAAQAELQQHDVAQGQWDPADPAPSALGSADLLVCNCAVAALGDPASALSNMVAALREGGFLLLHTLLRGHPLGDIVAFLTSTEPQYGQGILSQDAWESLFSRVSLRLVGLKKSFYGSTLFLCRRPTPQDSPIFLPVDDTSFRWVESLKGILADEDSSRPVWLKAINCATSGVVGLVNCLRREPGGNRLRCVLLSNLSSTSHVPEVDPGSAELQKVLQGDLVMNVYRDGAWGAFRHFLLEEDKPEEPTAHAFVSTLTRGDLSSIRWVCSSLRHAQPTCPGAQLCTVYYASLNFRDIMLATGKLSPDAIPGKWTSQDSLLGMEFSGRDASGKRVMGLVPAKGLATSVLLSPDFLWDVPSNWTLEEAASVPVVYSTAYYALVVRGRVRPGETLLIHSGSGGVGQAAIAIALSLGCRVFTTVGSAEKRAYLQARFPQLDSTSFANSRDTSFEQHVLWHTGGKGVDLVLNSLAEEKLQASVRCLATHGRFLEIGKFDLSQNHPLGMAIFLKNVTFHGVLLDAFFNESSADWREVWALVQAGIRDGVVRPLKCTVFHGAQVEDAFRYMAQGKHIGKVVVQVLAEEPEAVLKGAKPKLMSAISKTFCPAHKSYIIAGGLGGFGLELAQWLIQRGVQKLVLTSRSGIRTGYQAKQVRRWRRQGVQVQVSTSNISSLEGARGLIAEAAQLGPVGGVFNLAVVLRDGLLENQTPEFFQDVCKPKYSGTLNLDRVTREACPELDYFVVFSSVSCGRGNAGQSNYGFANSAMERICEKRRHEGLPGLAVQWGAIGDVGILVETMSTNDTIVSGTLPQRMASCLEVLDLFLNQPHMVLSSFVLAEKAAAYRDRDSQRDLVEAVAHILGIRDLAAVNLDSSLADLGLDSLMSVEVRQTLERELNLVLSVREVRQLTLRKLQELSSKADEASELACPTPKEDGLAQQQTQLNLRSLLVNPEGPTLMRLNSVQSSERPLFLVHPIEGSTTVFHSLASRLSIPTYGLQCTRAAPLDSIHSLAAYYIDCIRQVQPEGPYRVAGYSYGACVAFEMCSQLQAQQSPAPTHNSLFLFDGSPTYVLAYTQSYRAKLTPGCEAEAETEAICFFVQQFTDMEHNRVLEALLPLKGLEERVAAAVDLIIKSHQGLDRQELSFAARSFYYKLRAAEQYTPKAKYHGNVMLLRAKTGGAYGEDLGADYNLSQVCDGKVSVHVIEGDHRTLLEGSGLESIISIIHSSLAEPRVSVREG
GRIN3A LBD mod: NR3A (human) ligand-binding domain modulation; 340,000 compounds, 2.5% hits; Tm shift relative to glycine control, % at 25 µM; NR3A LBD differential scanning fluorimetry, Tm shift; 0% = protein alone, 100% = glycine-bound protein; AID 1259313;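 active means melting temperature shift of at least 10% of the positive control shift, at one fixed dose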
MPTP inh: inhibitors of mitochondrial permeability transition pore | isolated mouse mitochondria, Ca2+ swelling absorbance, 30 min | inhibition, % at 10 µM | 360,000 compounds, 1.4% hits;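 active means inhibition of 50% or more, scaled per plate between neutral and stimulator controls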
rCAG RNA binder: binds r(CAG) RNA repeats; r(CAG) RNA repeat, TO-PRO-1 dye displacement fluorescence; inhibition, % at 3 µM; 370,000 compounds, 1.3% hits; AID 651821;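 active means inhibition above the plate cutoff, the mean of all test compounds on that plate plus 3 SD, cut at about 35% in these data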;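 further: higher means more dye released from RNA so lower well fluorescence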
Myeloid diff MLP: myeloid differentiation induction | calls only at 10 µM | 360,000 compounds, 1% hits | ER-HoxA9 myeloid progenitors, lysozyme-GFP differentiation, flow cytometry;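 active means normalized GFP-positive differentiation at or above the plate's own cutoff, the solvent-only control mean plus 3 SD; inconclusive means no clear call, values can overlap the other calls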;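 further: cells exposed to compound for four days before flow analysis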
Of the large screens only hits and unclear results are named; the others gave an inactive call; ! = not confirmed by another sample.

COC(=O)[C@@]12CCCCC3=C1N(CCC3)C(=O)[C@H]2CC(=O)NCCC(C)C	none (no result: FAS-TE inh, GRIN3A LBD mod, MPTP inh, Myeloid diff MLP)
CCN(CC)S(=O)(=O)c1ccc(NC2c3ccccc3C(=O)N2CCN2CCOCC2)cc1 (stereo not given)	Myeloid diff MLP active
NC(=O)c1ccsc1NC(=O)COC(=O)c1ccc([N+](=O)[O-])o1	GRIN3A LBD mod 12.0
COc1ccc(C(CNc2ccc(S(C)(=O)=O)cc2[N+](=O)[O-])N(C)C)cc1OC (stereo not given)	none
CC(C)c1c(C(=O)N/N=C2\CCc3ccccc32)nnn1-c1nonc1N	GRIN3A LBD mod 10
CC(=O)Cc1nsc(NC(=O)c2cn(-c3ccccc3)nc2-c2ccc(Br)cc2)n1	GRIN3A LBD mod 31
Cc1nc2nc(C)c(C)nc2nc1C	none (no result: GRIN3A LBD mod)
COc1ccc(-c2coc3c(C(=O)NCc4ccc(C(F)(F)F)cc4)cccc23)c(C)c1	none (no result: GRIN3A LBD mod)
O=C(CCNC(=O)c1ccco1)Nc1ccc(OC(F)F)c(Cl)c1	none
Cc1occc1C(=O)Nc1ccc2c(c1)OCCO2	none
COc1cc2c3nnc(-c4ccc(F)cc4)c-3cn(Cc3ccccc3)c2cc1OC	Myeloid diff MLP active
COc1ccc(S(=O)(=O)Nc2ccc(N3CCOCC3)cc2)cc1	none (no result: Myeloid diff MLP)
Cc1ccc(S(=O)(=O)NCC2CCC(C(=O)NCc3ccc4c(c3)OCO4)CC2)cc1 (stereo not given)	GRIN3A LBD mod 15
COc1cccc(CN2CCN(Cc3ccc4c(NC(C)=O)cccc4n3)CC2CCO)c1 (stereo not given)	none
O=C(Nc1nnc(S(=O)(=O)N2CCCC2)s1)c1cccc([N+](=O)[O-])c1	Myeloid diff MLP inconclusive (no result: rCAG RNA binder)
O=C(COc1cccnc1[N+](=O)[O-])N1CCN(S(=O)(=O)c2ccc3ccccc3c2)CC1	GRIN3A LBD mod 14
Cc1cc(Cn2nc(-c3ccccc3)cc2C(=O)NCC2CC2)on1	none
Cc1[nH]c2ccccc2c1C(=O)NS(=O)(=O)Nc1ccc(F)cc1	Myeloid diff MLP active
Cc1ccc(Cn2nnc3c2-c2ccccc2S(=O)(=O)N(C)C3)cc1	none (no result: FAS-TE inh, GRIN3A LBD mod, MPTP inh, Myeloid diff MLP)
CCOc1cc(/C=C2/C(=O)ON=C2C)cc(Br)c1O	GRIN3A LBD mod 20.7
O=C(O)CC(NC(=O)c1ccccc1NC(=O)c1ccccc1)C(=O)O (stereo not given)	GRIN3A LBD mod 28
Cc1cc(=O)oc2cc(OC(=O)c3ccco3)ccc12	none
O=C(Nc1nccs1)c1cc(-c2ccccc2)nn1-c1ccccc1	GRIN3A LBD mod 12
NS(=O)(=O)c1ccc(CCNC(=O)C2CCC(CNS(=O)(=O)c3ccc(Br)s3)CC2)cc1 (stereo not given)	GRIN3A LBD mod 12.8
Oc1ccc(-c2cn3c(n2)SCC3)cc1	GRIN3A LBD mod 36.7
COc1ccc(NCc2nnc(SCC(=O)Nc3nc(-c4ccccc4)cs3)n2-c2ccccc2)cc1	GRIN3A LBD mod 12
Cc1ccc(OCc2ccc(C(=O)NN)o2)c([N+](=O)[O-])c1	none
O=C(O)c1cccc(S(=O)(=O)N2CCN(S(=O)(=O)c3ccc4ccccc4c3)CC2)c1	none
Cc1ccccc1C(=O)Nc1cc(S(=O)(=O)N2CCCCC2)ccc1N1CCN(C)CC1	none
COc1ccccc1[C@H]1C(c2cccc(C)c2)=NN(c2ccccc2)[C@@H]1CO	Myeloid diff MLP active
Cc1ccc(C(=O)N(C)[C@H]2C[C@H]3c4[nH]c5c(-c6cccc(C)c6)cccc5c4CCN3C[C@H]2[C@H](C)O)cc1	none (no result: FAS-TE inh, GRIN3A LBD mod, MPTP inh, Myeloid diff MLP)
CCCCCn1c(=O)c(C(=O)OCC)c(O)c2ccccc21	none
COc1ccc(NC(=S)NCCc2c[nH]c3ccccc23)cc1	GRIN3A LBD mod 26.1
COC(=O)c1ccc(C(=O)Nc2cc(Cl)ccc2Cl)cc1NC(=O)c1ccc(N(C)C)cc1	none
Cc1cc(NC(=O)CSc2nc(-c3cccs3)nc3ccccc23)no1	Myeloid diff MLP inconclusive
COc1ccc(C(=O)Nc2nc3ccc(OC)cc3s2)cc1	GRIN3A LBD mod 32.4
COc1ccccc1CCn1cnc(-c2ccc(Br)cc2)c1CC(C)C	none (no result: FAS-TE inh, GRIN3A LBD mod, MPTP inh, Myeloid diff MLP)
COC(=O)c1ccccc1NC(=S)N(Cc1ccc2c(c1)OCO2)Cc1cc2cc(C)ccc2[nH]c1=O	none
CN(C)c1ccc(NC(=O)c2cccc([N+](=O)[O-])c2)c2ccccc12	Myeloid diff MLP active
O=C(/C(=C(\[O-])c1ccccc1)[n+]1ccc2ccccc2c1)c1ccccc1	Myeloid diff MLP active
CCS(=O)(=O)NC(=O)C1(C)CCN1C(=O)C1(c2ccc(Cl)cc2)CC1 (stereo not given)	none (no result: GRIN3A LBD mod)
COc1ccc(N(C)C(=O)c2cnc(N3CCN(c4ncccn4)CC3)c3ccccc23)cc1	GRIN3A LBD mod 769
COc1ccc(NC(=O)CSc2c3c(nc4cc(Cl)ccc24)CCCC3)cc1OC	GRIN3A LBD mod 14.0
COc1ccc(COCC(O)CN2CCC(C(N)=O)CC2)cc1OC (stereo not given)	none
Cc1ccc2nc(-c3cccc(Br)c3)cc(C(=O)NC3CC3)c2c1	GRIN3A LBD mod 13.2
CCCCN1C(=O)/C(=C/C=C2\Oc3ccccc3N2CC)SC1=S	Myeloid diff MLP active
CCOc1ccc(NC(=O)c2ccc(NS(=O)(=O)c3cccc4cccnc34)cc2)cc1	GRIN3A LBD mod 17
O=C(CSc1nc2c(c(=O)n1-c1ccc(Cl)cc1)SCC2)Nc1nccs1	GRIN3A LBD mod 15
O=C(c1ccc2oc(Cc3ccc(Cl)cc3)nc2c1)N1CCCCC1CCO (stereo not given)	GRIN3A LBD mod 10
Cc1nc(NC(=O)/C=C/c2ccccc2)sc1C(=O)Nc1cccc(Cl)c1	GRIN3A LBD mod 32
COc1cc(OC)c(C#N)c(S(=O)(=O)Cc2ccccc2)c1	GRIN3A LBD mod 12
Cc1cnc(C(=O)OCC(=O)Nc2cc(Cl)cc(Cl)c2)cn1	GRIN3A LBD mod 13
Fc1ccc(-c2cc3nc4c(c(N5CCOCC5)n3n2)CCCC4)cc1	none
COc1cc(NC(=O)CSc2c3c(nc4ccccc24)CCC3)cc(OC)c1OC	GRIN3A LBD mod 12.8
Nc1[nH]c(C(=O)c2ccccc2)c(-c2ccccn2)c1C(=O)c1c[nH]c2ccccc12	none (no result: FAS-TE inh, GRIN3A LBD mod, MPTP inh, Myeloid diff MLP)
CCN(CC)C(=O)CC[C@H]1CC[C@]2(CCCN(C(=O)c3cccnc3)C2)O1	none (no result: FAS-TE inh, GRIN3A LBD mod, MPTP inh, Myeloid diff MLP)
CC(=O)Nc1ccc(NC(=O)c2ccc(NC(=O)c3ccccc3)cc2)cc1	GRIN3A LBD mod 28
COc1ccc(-c2csc3ncnc(N4CCN(c5cccc(OC)c5)CC4)c23)cc1	none
CN(C)S(=O)(=O)c1ccc2nc(NC(=O)c3cccs3)sc2c1	none
